In the supplement of paper PMC3334620:
Whole data set: some 33,000 sequences, median “E-score (-0.5 to 0.5)” near -0.054, cut for the highest 2% near 0.35. Many of the other results were omitted from the sample, so the highest values are more common in it than they were.

Molecular target: T1, Stb5 (UniProt P38699)
T1 sequence: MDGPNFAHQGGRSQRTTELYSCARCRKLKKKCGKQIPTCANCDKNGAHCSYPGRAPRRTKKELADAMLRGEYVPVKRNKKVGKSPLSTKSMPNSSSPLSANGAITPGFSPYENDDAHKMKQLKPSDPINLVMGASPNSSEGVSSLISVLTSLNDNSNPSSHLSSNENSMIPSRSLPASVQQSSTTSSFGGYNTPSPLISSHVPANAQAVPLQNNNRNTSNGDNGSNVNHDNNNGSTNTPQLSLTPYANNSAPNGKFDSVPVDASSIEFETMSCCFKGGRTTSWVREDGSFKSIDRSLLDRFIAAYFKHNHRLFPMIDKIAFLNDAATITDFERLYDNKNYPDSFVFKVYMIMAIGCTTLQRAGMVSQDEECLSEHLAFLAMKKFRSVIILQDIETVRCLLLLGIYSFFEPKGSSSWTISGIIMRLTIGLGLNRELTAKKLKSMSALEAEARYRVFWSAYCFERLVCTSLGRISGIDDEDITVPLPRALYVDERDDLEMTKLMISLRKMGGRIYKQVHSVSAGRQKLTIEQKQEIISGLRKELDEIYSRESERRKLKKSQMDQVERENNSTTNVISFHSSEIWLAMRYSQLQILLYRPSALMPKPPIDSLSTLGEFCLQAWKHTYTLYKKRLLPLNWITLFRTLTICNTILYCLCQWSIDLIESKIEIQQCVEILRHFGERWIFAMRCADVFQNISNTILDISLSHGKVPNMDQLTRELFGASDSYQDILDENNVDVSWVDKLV
Experiment: PBM E-score (8-mer binding enrichment) (E-score (-0.5 to 0.5)); higher = stronger / more preferred TF binding
Conditions: protein concentration: 200 nM; construct: GST-full length
Procedure, shortened: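 Yeast transcription factors carrying a GST tag, as full-length proteins or DNA-binding domains, were produced by PURExpress in vitro transcription/translation. About 100-200 nM protein was applied to universal all-10-mer Agilent arrays, double-stranded by primer extension on fresh or once-stripped slides. Bound protein was detected with fluorescent anti-GST, and scans were normalised with masliner. The Universal PBM Analysis Suite gave each ungapped eight-base word, pooled with its reverse complement, an E-score, a modified Wilcoxon-Mann-Whitney statistic.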

Row | Sequence | PBM E-score
1 | TCTGCAGA | 0.00207
2 | AGGGCCGC | 0.36
3 | AGGTGGTA | 0.165
4 | CGGGGGTA | 0.451
5 | CTAGTACC | 0.226
6 | GGGAGGCA | 0.111
7 | CCCGAGAC | 0.146
8 | ACGGGCAT | 0.363
9 | AGTTCCGC | 0.361
10 | GGCGGGGA | 0.366
11 | CTCAGAAC | -0.191
12 | GCCGACAC | 0.239
13 | CGCTGCCC | -0.0156
14 | AAAAGCCT | -0.122
15 | CCCCGGGA | 0.268
16 | ACCGCGGT | 0.39
17 | AGACCGCG | 0.297
18 | CTAGCGCC | 0.172
19 | AGGCGGCC | 0.235
20 | AAAAAGCT | -0.205
21 | ACCCGCCG | 0.318
22 | ACACAGAG | -0.0564
23 | AATTGATG | 0.0383

Row | Sequence | PBM E-score
24 | ACCGCTAT | 0.33
25 | GGCTCGAC | -0.113
26 | CAATCCCG | 0.281
27 | CCTCTGAG | -0.141
28 | GCGCCAGC | 0.112
29 | CACGCCTG | -0.158
30 | CGGTGTGC | 0.219
31 | ATGAGGCA | -0.24
32 | ATTTGCAC | -0.273
33 | GGTATGTA | 0.18
34 | CGACGGAA | 0.262
35 | CGTTGTAA | -0.00989
36 | CAGGCCGA | 0.153
37 | AAGCCGCT | 0.134
38 | CCGCTCGC | 0.373
39 | AGAACTTA | -0.169
40 | CCGCGGGC | 0.335
41 | AGAAAGAC | -0.0525
42 | ATTATACC | 0.362
43 | CCATCTAA | -0.192
44 | ATAACACA | -0.107
45 | CAAACACG | -0.114
46 | CCTTATCC | 0.00435

Row | Sequence | PBM E-score
47 | TACATATA | 0.0481
48 | GACCGCGA | 0.31
49 | AAGGCTCT | -0.214
50 | ACCCCGTC | 0.381
51 | CCAGCAGC | -0.12
52 | TAGAACAA | -0.15
53 | CGACACCG | 0.371
54 | CGGGGAAA | 0.385
55 | TCTGGGCA | 0.115
56 | ACCCCGAA | 0.37
57 | GGTTCCGA | 0.126
58 | AGGCCGAC | 0.406
59 | CGTCGGGC | 0.361
60 | ACCCCCTC | -0.265
61 | ACAATTCG | -0.00889
62 | GCCGCCCA | 0.19
63 | TCGGAAGA | 0.142
64 | GGCCGGCC | 0.15
65 | AACGCCAC | -0.0588
66 | CATCTCCG | 0.276
67 | AACAGGCA | -0.186
68 | TGCCTCCA | -0.237
69 | ACTAGACA | -0.184

Row | Sequence | PBM E-score
70 | CCGGGTCA | 0.176
71 | AAGTCCAT | 0.0307
72 | CCAAGAGG | -0.138
73 | CCAATGCG | -0.208
74 | ATATTCCG | 0.171
75 | AGGGGTAA | -0.249
76 | ATTGTCCG | 0.372
77 | ATACACCG | 0.402
78 | GCTCTTTA | 0.0664
79 | AACGAGGG | -0.19
80 | CGGACACA | 0.356
81 | AGGCATCC | -0.261
82 | ACCGACGG | 0.42
83 | AAGCGCCA | -0.0397
84 | ACGCTGGC | -0.0211
85 | AACCCGAC | 0.347
86 | CCCTCTTA | -0.167
87 | CTCCGTTA | 0.299
88 | AAGGCCCA | -0.17
89 | GAAGGCAA | -0.234
